This is an account of results in PubChem BioAssay (EPA / NIEHS).

“And” between values parts separate entries of the source, which are not always exact repeats. Equal entries are not always repeated. A structure can be active in one record and inactive in another. The source made the active and inactive calls. How the source made its calls: active means hit-call score of the fitted dose curve at least 0.9, where 1 is the maximum; inactive means score below 0.9.

One may read the AC50 as the concentration at which the activity in the assay is half-maximal.

Assay [1] in a line: ATG_NFI_CIS: Attagene CIS-FACTORIAL HepG2 Assay for human Nuclear Factor I (NFI) (AID 2282989). To be noted: HepG2 cis-regulatory reporter, NFI response element transcription; actives raise or lower the signal. In outline:
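Transfected HepG2 liver cells, exposed 24 h, supplied total RNA for oligo(dT) reverse transcription and reporter-specific PCR. Labelled, HpaI-cut fragments were sized by capillary electrophoresis; DMSO set the baseline for bidirectional fitting.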

For assay [2], the target named is Myc proto-oncogene protein (Homo sapiens) (UniProt P01106). The experiment in a line: ATG_Myc_CIS: Attagene CIS-FACTORIAL HepG2 Assay for human Myelocytomatosis (Myc) Proto-Oncogene Transcription Factor (AID 2282990). The following applies: HepG2, Attagene cis-reporter transcription factor activity; actives raise or lower the signal. The procedure, abridged:
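Cells of the HepG2 human liver line bear multiple cis-driven reporter transcription units. Reporter mRNA after 24 h exposure is reverse-transcribed, amplified, labelled and resolved by capillary electrophoresis, with gain- or loss-of-signal fitting relative to DMSO.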

A short description of assay [3]: ATG_NF_kB_CIS: Attagene CIS-FACTORIAL HepG2 Assay for human Nuclear Factor Kappa B (NF-kB) (AID 2282991). To be noted: HepG2 Attagene cis-factorial NF-kB reporter mRNA; actives raise or lower the signal. The procedure, abridged:
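HepG2 cells transiently transfected with multiplexed cis-element reporter units measuring endogenous transcription factor activity; reporter mRNA read 24 h after dosing by RT-PCR, fluorescent labelling, HpaI digestion and capillary electrophoresis. Bidirectional fit against DMSO baseline.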

Assay [4] can be described thus: ATG_NRF2_ARE_CIS: Attagene CIS-FACTORIAL HepG2 Assay for human Nuclear Factor Erythroid 2 Related Factor 2 (NFR2) response to Antioxidant Response Elements (ARE) (AID 2282992).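 On AC50: reporter mRNA level measured by RT-PCR and capillary electrophoresis fluorescence.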 To be noted: HepG2 Attagene ARE/NRF2 reporter, transcription factor activity; actives raise or lower the signal. In outline: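 Transient MRTU transfection of HepG2; 24 h compound exposure; TriZol RNA, RT with oligo(dT), PCR, 6-FAM primer extension, HpaI cut, CE. Bidirectional fit vs DMSO.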

Assay [5] is described as follows: ATG_Oct_MLP_CIS: Attagene CIS-FACTORIAL HepG2 Assay for human Octamer-Binding Transcription Factor (Oct) (AID 2282993). To be noted: HepG2 Attagene cis-factorial Oct reporter, mRNA; actives raise or lower the signal. The procedure, abridged: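 Using HepG2 cells bearing transfected cis-reporter constructs, mRNA induction was read after 24 h by fluorescent RT-PCR and capillary electrophoresis, with DMSO defining baseline for gain- or loss-of-signal fits.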

Assay [6] deals with Cellular tumor antigen p53 (Homo sapiens) (UniProt P04637). The experiment in a line: ATG_p53_CIS: Attagene CIS-FACTORIAL HepG2 Assay for human p53 Transcription Factor (AID 2282994). To be noted: HepG2 p53 cis-element reporter, Attagene mRNA; actives raise or lower the signal. In outline: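 HepG2, transient MRTU transfection (cis promoter elements, endogenous TFs); 24 h dosing; RNA isolation, RT-PCR, 6-FAM primer extension, HpaI digest, CE fluorescence; bidirectional fit vs DMSO.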

Assay [7] can be described thus: BSK_3C_TissueFactor: BioMAP Diversity Plus: 3C Assay for Tissue Factor Biomarker Activity (AID 2282997). To be noted: BioMAP 3C HUVEC, tissue factor biomarker readout; actives raise or lower the signal. In outline:
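ELISA read-out of Tissue Factor levels on human umbilical vein endothelium collected 24 h after chemical dosing. Gain or loss of signal was fitted relative to DMSO.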

Assay [8] in a line: BSK_3C_uPAR: BioMAP Diversity Plus: 3C Assay for Urokinase-type plasminogen activator receptor (uPAR) Biomarker Activity (AID 2282998). To be noted: BioMAP 3C HUVEC, uPAR biomarker ELISA; actives raise or lower the signal. The procedure, abridged: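 In this endothelial cell-based assay, human umbilical vein primary cells were treated with chemicals and harvested at 24 h. uPAR was quantified using ELISA, with gains or losses fitted relative to DMSO controls.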

Assay [9] in a line: BSK_3C_VCAM1: BioMAP Diversity Plus: 3C Assay for Vascular cell adhesion molecule 1 (VCAM1) Biomarker Activity (AID 2282999). The following applies: BioMAP 3C HUVEC, VCAM1 ELISA, cytokine-stimulated; actives raise or lower the signal. The procedure, abridged:
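Endothelial cells from human umbilical vein are treated with test chemical. At 24 h, VCAM-1 is measured by ELISA, and responses in either direction are fitted relative to DMSO.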

Assay [10] is described as follows: BSK_4H_Eotaxin3: BioMAP Diversity Plus: 4H Assay for Eotaxin 3 Biomarker Activity (AID 2283000).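 On outcome: CCL26 protein level quantified by ELISA in parallel with SRB cytotoxicity check.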 The following applies: primary human endothelial cells (HUVEC); actives raise or lower the signal. The procedure, abridged:
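Chemicals were added to human umbilical vein endothelium cultures, and Eotaxin-3 was quantified by ELISA at 24 h. Values were derived by bidirectional fitting with DMSO serving as negative control and activity baseline.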

Cellular tumor antigen p53 (Homo sapiens), sequence (P04637 whole entry, looked up): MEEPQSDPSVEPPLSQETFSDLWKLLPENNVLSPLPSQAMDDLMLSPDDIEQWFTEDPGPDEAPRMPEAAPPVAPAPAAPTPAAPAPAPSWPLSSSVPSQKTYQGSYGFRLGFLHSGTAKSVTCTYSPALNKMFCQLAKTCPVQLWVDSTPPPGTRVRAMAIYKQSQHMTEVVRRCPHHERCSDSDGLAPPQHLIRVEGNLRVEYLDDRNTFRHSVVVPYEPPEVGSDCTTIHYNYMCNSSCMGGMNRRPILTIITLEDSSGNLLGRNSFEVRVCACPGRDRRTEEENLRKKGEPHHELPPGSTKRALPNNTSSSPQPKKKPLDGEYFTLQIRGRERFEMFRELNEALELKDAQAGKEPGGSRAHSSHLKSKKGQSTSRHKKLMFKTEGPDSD
Myc proto-oncogene protein (Homo sapiens), sequence (P01106 whole entry, looked up): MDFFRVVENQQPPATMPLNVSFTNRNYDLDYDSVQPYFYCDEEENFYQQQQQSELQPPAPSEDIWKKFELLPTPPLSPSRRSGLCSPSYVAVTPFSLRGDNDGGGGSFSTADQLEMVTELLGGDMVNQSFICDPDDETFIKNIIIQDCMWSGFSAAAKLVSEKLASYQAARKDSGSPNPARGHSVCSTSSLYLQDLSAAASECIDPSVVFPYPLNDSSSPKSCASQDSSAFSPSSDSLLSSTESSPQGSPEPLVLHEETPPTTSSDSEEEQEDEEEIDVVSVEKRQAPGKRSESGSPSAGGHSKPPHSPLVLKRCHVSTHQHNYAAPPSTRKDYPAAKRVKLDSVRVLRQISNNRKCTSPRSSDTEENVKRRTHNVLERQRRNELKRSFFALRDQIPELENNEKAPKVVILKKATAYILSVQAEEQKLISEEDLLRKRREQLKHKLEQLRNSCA

In the case of `OCCO`, the compound was classed as inactive in [1], in [2], in assay [3], in assay [4], in assay [5] and in assay [6]. For the same compound, the outcome in [7], in assay [8], in [9] and in [10] was inactive.
As to `Cc1cc2c(cc1C(F)(F)F)N(C(=O)Nc1ccc(Oc3cccnc3C)nc1)CC2`, the call in assay [1], in [2], in [3], in [4], in assay [5] and in assay [6] was inactive. The result in assay [8] and in [9] was inactive. Also, the AC50 in [7] was 0.623 µM (active).
Turning to `CC(C)(c1cc(Br)c(O)c(Br)c1)c1cc(Br)c(O)c(Br)c1`, the half-maximal activity concentration (AC50) in assay [1] was 57.6 µM (active) and 54.7 µM (active); in [2], 38.2 µM (active); in assay [4], 55.9 µM (active) and 57.6 µM (active); in [5], 47 µM (active) and 40.3 µM (active); in assay [6] it was 22.9 µM (active); in assay [7] it was 31.1 µM (active). The AC50 in [8] is 31.6 µM (active); in assay [9], 32.1 µM (active). The compound was called inactive in [2], in [3] and in [6].
In the case of `CCCCCCCCOC(=O)c1cc(O)c(O)c(O)c1`, the compound was classed as inactive in assay [1], in assay [2], in [3], in [5] and in assay [6]. Moreover, the AC50 in assay [4] was 5.96 µM (active); in assay [7] it was 20 µM (active); in assay [8], 36.3 µM (active); in [9] it was 32.5 µM (active); in assay [10], 17.3 µM (active).
Take `Cc1occc1C(=O)Nc1ccc(C(=O)N2CCC(F)(F)/C(=C\C(=O)N3CCC(N4CCCCC4)CC3)c3ccccc32)cc1`: the result in [1], in [6], in [7], in assay [8], in assay [9] and in [10] was inactive. For the same compound, the AC50 is 58.3 µM (active) in assay [2], 18.5 µM (active) in [3], 22 µM (active) in assay [4] and 49.6 µM (active) in assay [5].
Regarding `CCCOC(=O)c1cc(O)c(O)c(O)c1`, the result in assay [1], in assay [2], in assay [5], in assay [6], in assay [7] and in [8] was inactive. Besides, the result in assay [9] and in [10] was inactive. The AC50 in assay [4] was 5.91 µM (active).
Regarding `O=C(O)Cc1cc(I)c(Oc2ccc(O)c(I)c2)c(I)c1`, the outcome in assay [1], in assay [2], in [3], in assay [5], in assay [6] and in assay [7] was inactive. Also, the result in [8] and in [9] was inactive. The AC50 is 70 µM (active) [middle of 4 runs] in assay [4]; 35.7 µM (active) and 100 µM (active) in assay [5]; 25.9 µM (active) and 26.4 µM (active) and 9.57 µM (active) in assay [6].
With `Cc1ccc2oc(CN(Cc3ccccc3)C(=O)Nc3c(F)cc(F)cc3F)c(-c3ccc(Cl)cc3)c2c1`, the result in assay [1], in [2], in assay [3], in assay [4], in [5] and in [6] was inactive. In addition, the outcome in [7], in assay [9] and in [10] was inactive. Also, in assay [8], the AC50 was 10.8 µM (active).
For `O=C(Nc1ccc(Cl)cc1)Nc1ccc(Cl)c(Cl)c1`, the call in [1], in assay [2], in [3], in assay [6] and in assay [7] was inactive. Also, the AC50 in assay [4] is 6.66 µM (active); in assay [5] it was 5.12 µM (active); in assay [8] it was 1.89 µM (active); in assay [9], 3.5 µM (active).
On to `CCCCCCCCCC(=O)O`, for which the compound was classed as inactive in assay [1], in assay [2], in [3], in assay [4], in assay [5] and in assay [6]. The result in assay [7], in assay [8], in [9] and in assay [10] was inactive. In addition, the AC50 in assay [3] was 104 µM (active).
Take `c1ccc(C[n+]2cccc3ccccc32)cc1`: the result in assay [1], in [2], in assay [3], in assay [5], in assay [6] and in assay [7] was inactive. Besides, the result in [8] and in [9] was inactive. For the same compound, the AC50 in assay [4] was 67.9 µM (active).
Take `CN1C(=O)CC[C@H]1c1cccnc1`: the compound was called inactive in [1], in [2], in assay [3], in [4], in [5] and in assay [6]. The result in assay [7], in [8], in assay [9] and in [10] was inactive.
As to `Oc1ccccc1`, the result in assay [1], in [2], in assay [4], in assay [5], in assay [6] and in [7] was inactive. Also, the result in assay [8] and in assay [9] was inactive.
As to `NCc1cccc(C2CCN(C(=O)c3ccc(C#Cc4ccccc4F)o3)CC2)c1`, the call in [1], in assay [2] and in [6] was inactive. Further, the AC50 was 18.3 µM (active) in assay [3]; 1.76 µM (active) in assay [4]; 15.5 µM (active) in assay [5]; 15.6 µM (active) in assay [7]; 7.38 µM (active) in assay [8]; 15.8 µM (active) in [9].
On to `O=C(O)Cn1c(=O)n(Cc2ccc(Br)cc2F)c(=O)c2ccc(Cl)cc21`, for which the result in assay [1], in assay [2], in [5], in assay [6], in assay [7] and in [8] was inactive. Also, the result in assay [9] was inactive. The AC50 in assay [3] is 161 µM (active); in assay [4] it was 26.5 µM (active).
For `COc1cc(C(=O)NC2CCN(C)CC2)ccc1Nc1ncc2c(n1)N(C1CCCC1)CC(F)(F)C(=O)N2C`, the AC50 in assay [1] was 709 nM (active); in assay [5], 1.07 µM (active); in assay [6], 1.94 µM (active); in assay [7], 5.9 µM (active); in assay [8] it was 22.7 µM (active); in [9], 19.1 µM (active). The compound was called inactive in assay [2], in assay [3] and in assay [4].
For the compound `Cc1oc2c(NC(=O)c3c(Cl)cccc3Cl)cccc2c1C(C)(C)O`, the call in [1], in assay [2], in assay [4], in [5] and in [9] was inactive. Besides, the AC50 was 25.6 µM (active) in assay [6], 4.29 µM (active) in assay [7] and 25.7 µM (active) in assay [8].
As to `OC12N=C(c3ccccc3)SC1Cc1cc(Cl)ccc12` (stereo not given), the compound was classed as inactive in assay [1], in assay [2], in [5], in assay [6], in assay [8] and in assay [9]. For the same compound, the concentration at half-maximal activity (AC50) in [4] was 3.75 µM (active); in assay [7], 5.1 µM (active).
